From PubChem BioAssay (NCI)
This is part of a sample that, as a whole, favours compounds with a hit. Of some 83,000 tested, about 20% had one in any assay.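 Testing used 96-well plates and a 48-hour single-concentration exposure. Example: -40 means 40% of the starting cells died.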 Calls of active or inactive are those of the source. Rule for the calls: active = growth percent below 10; inactive = the rest.

Legend:
Experiment in all cases: NCI-60 one-dose screen, 48 h (100 = growth as untreated, 0 = no growth, -100 = all killed)
Settings in all cases: 10 µM unless noted
HCT-15 colon = tested on: HCT-15 colon
HT29 colon = tested on: HT29 colon
SNB-75 CNS = tested on: SNB-75 CNS
SNB-19 CNS = tested on: SNB-19 CNS
U251 CNS = tested on: U251 CNS
PC-3 prostate = tested on: PC-3 prostate
SK-MEL-5 melanoma = tested on: SK-MEL-5 melanoma
UACC-62 melanoma = tested on: UACC-62 melanoma
LOX IMVI melanoma = tested on: LOX IMVI melanoma
SK-MEL-28 melanoma = tested on: SK-MEL-28 melanoma
SK-MEL-2 melanoma = tested on: SK-MEL-2 melanoma
EKVX NSCLC = tested on: EKVX NSCLC
SN12C renal = tested on: SN12C renal
UO-31 renal = tested on: UO-31 renal
TK-10 renal = tested on: TK-10 renal
ACHN renal = tested on: ACHN renal
CAKI-1 renal = tested on: CAKI-1 renal
A498 renal = tested on: A498 renal
CCRF-CEM leukemia = tested on: CCRF-CEM leukemia
MOLT-4 leukemia = tested on: MOLT-4 leukemia

Measured: growth

COC(=O)Cn1c2c(c3c(OC)cccc31)C(=O)c1ccccc1-2
inactive: HCT-15 colon 101% | HT29 colon 95.8% | SNB-75 CNS 90.8% | SNB-19 CNS 90.5% | U251 CNS 89.9% | PC-3 prostate 87.4% | SK-MEL-5 melanoma 102% | UACC-62 melanoma 93.3% | LOX IMVI melanoma 91.8% | SK-MEL-28 melanoma 97.1% | SK-MEL-2 melanoma 109% | EKVX NSCLC 103% | SN12C renal 91.4% | UO-31 renal 82.5% | TK-10 renal 115% | ACHN renal 94.9% | CAKI-1 renal 110% | A498 renal 101% | CCRF-CEM leukemia 81.4% | MOLT-4 leukemia 83.8%

COC(=O)[C@@]12CC=C(C)[C@]3(C[C@H](c4ccoc4)OC3=O)[C@H]1C=C[C@@H](O)[C@@]2(O)C(=O)OC
inactive: HCT-15 colon 108% | HT29 colon 84.7% | SNB-75 CNS 88.9% | SNB-19 CNS 105% | U251 CNS 97.9% | PC-3 prostate 95.6% | SK-MEL-5 melanoma 107% | UACC-62 melanoma 92.8% | LOX IMVI melanoma 97.5% | SK-MEL-28 melanoma 105% | SK-MEL-2 melanoma 84.6% | EKVX NSCLC 94.7% | SN12C renal 104% | UO-31 renal 82.7% | TK-10 renal 80.3% | ACHN renal 105% | CAKI-1 renal 85.1% | A498 renal 109% | CCRF-CEM leukemia 111% | MOLT-4 leukemia 106%

CC1(C)N=C(N)N=C(N)N1c1cc(Cl)ccc1Cl
active: ACHN renal -25.2% | CAKI-1 renal 9.84%
inactive: HCT-15 colon 13% | HT29 colon 24.8% | SNB-75 CNS 118% | SNB-19 CNS 92.6% | U251 CNS 80% | PC-3 prostate 101% | SK-MEL-5 melanoma 98.1% | UACC-62 melanoma 88.7% | LOX IMVI melanoma 70.2% | SK-MEL-28 melanoma 106% | SK-MEL-2 melanoma 19.5% | EKVX NSCLC 99.7% | SN12C renal 90.4% | UO-31 renal 91% | TK-10 renal 94% | A498 renal 83.8% | CCRF-CEM leukemia 96.1% | MOLT-4 leukemia 71.1%

CCN(CC)CCOc1ccc2ccc(=O)oc2c1
inactive: HCT-15 colon 104% | HT29 colon 102% | SNB-75 CNS 107% | SNB-19 CNS 98.5% | U251 CNS 101% | PC-3 prostate 21.3% | SK-MEL-5 melanoma 102% | UACC-62 melanoma 94.8% | LOX IMVI melanoma 101% | SK-MEL-28 melanoma 99.6% | SK-MEL-2 melanoma 103% | EKVX NSCLC 105% | SN12C renal 100% | UO-31 renal 82.9% | TK-10 renal 97.7% | ACHN renal 97% | CAKI-1 renal 90.9% | A498 renal 98.5%
active: CCRF-CEM leukemia 3.66% | MOLT-4 leukemia 4.48%

Cc1cc(N2CCN(CC(=O)Nc3ccc4c(ccn4Cc4ccccc4)c3)CC2)nc(N2CCOCC2)n1
inactive: HCT-15 colon 65.1% | HT29 colon 67.3% | SNB-75 CNS 88.7% | SNB-19 CNS 84.3% | U251 CNS 70.8% | PC-3 prostate 57% | SK-MEL-5 melanoma 83.1% | UACC-62 melanoma 67.7% | LOX IMVI melanoma 88.2% | SK-MEL-28 melanoma 91.4% | SK-MEL-2 melanoma 93% | EKVX NSCLC 74.8% | SN12C renal 87% | UO-31 renal 49% | TK-10 renal 88.2% | ACHN renal 100% | CAKI-1 renal 88% | A498 renal 22.9% | MOLT-4 leukemia 77.8%
active: CCRF-CEM leukemia 5.84%

O=S(=O)(Nc1cc(Sc2nc3ccccc3s2)c(O)c2ccccc12)c1ccc2ccccc2c1
inactive: HCT-15 colon 97.5% | HT29 colon 115% | SNB-75 CNS 88.2% | SNB-19 CNS 106% | U251 CNS 86.6% | PC-3 prostate 77.3% | SK-MEL-5 melanoma 74.5% | UACC-62 melanoma 99.1% | LOX IMVI melanoma 60.1% | SK-MEL-28 melanoma 116% | SK-MEL-2 melanoma 95.8% | EKVX NSCLC 101% | SN12C renal 90.6% | UO-31 renal 70.2% | TK-10 renal 123% | ACHN renal 97.6% | CAKI-1 renal 101% | A498 renal 96.9% | CCRF-CEM leukemia 67.7% | MOLT-4 leukemia 59.1%

Cc1cc(O)c(=O)cc2c1C[C@H]1CC(C)(C)/C=C/C[C@]3(C)Oc4cc(=O)c(O)cc(C)c4C[C@H]3C[C@H](O)[C@@]1(C)O2
inactive: HCT-15 colon 17.3% | SNB-75 CNS 23.5% | PC-3 prostate 10.2% | TK-10 renal 12.8% | A498 renal 12.3%
active: HT29 colon 7.77% | SNB-19 CNS 4.62% | U251 CNS 2.67% | SK-MEL-5 melanoma -9.26% | UACC-62 melanoma -56.5% | LOX IMVI melanoma 6.33% | SK-MEL-28 melanoma 5.5% | SK-MEL-2 melanoma -0.26% | EKVX NSCLC 1.96% | SN12C renal 0.888% | UO-31 renal -3.55% | ACHN renal 6.64% | CAKI-1 renal 0.0892% | CCRF-CEM leukemia 9.98% | MOLT-4 leukemia 7.8%
